Results published in PubChem BioAssay (EPA / NIEHS).
Activity calls are given as the source filed them. The calls were made as follows: active = hit-call score of the fitted dose curve at least 0.9, where 1 is the maximum; inactive = score below 0.9.

Key:
[1] = ATG_CRE_CIS: Attagene CIS-FACTORIAL HepG2 Assay for human cAMP Responsive Element (CRE) binding protein 3 (AID 2282926); details: HepG2 CRE cis-reporter, Attagene multiplexed mRNA; actives raise or lower the signal
Procedure, shortened: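 HepG2 cells transiently transfected with cis-element-driven multiple reporter transcription units; CRE reporter mRNA measured 24 h after dosing by RT-PCR, 6-FAM labelling, HpaI digestion and capillary electrophoresis. Bidirectional fit versus DMSO baseline.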

[2] = target: CCAAT/enhancer-binding protein beta (Homo sapiens) (UniProt P17676); test: ATG_C_EBP_CIS: Attagene CIS-FACTORIAL HepG2 Assay for human CCAAT/Enhancer Binding Protein (C/EBP) beta (AID 2282927); details: HepG2 Attagene cis-factorial transcription factor reporter; actives raise or lower the signal
Procedure, shortened: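 Chemical-treated HepG2 cells (24 h) bearing cis-regulated reporter constructs were processed for total RNA, then reverse transcription, PCR amplification, fluorescent primer extension and fragment analysis; gain- and loss-of-signal were fitted against DMSO.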

[3] = ATG_CMV_CIS: Attagene CIS-FACTORIAL HepG2 Assay for human CMV (Internal Marker) (AID 2282928); details: HepG2 CMV promoter reporter, transcription factor profiling; actives raise or lower the signal;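 also: endpoint acts as a background internal control marker rather than a target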
Procedure, shortened: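 CMV internal-marker background readout in transiently transfected HepG2 cells bearing cis-regulated reporter units. Reporter mRNA is measured 24 h after dosing by RT-PCR and capillary electrophoresis, with bidirectional fitting against DMSO.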

[4] = ATG_DR4_LXR_CIS: Attagene CIS-FACTORIAL HepG2 Assay for human Liver X Receptor (LXR), DR4 submotif (AID 2282929); details: HepG2 Attagene DR4 cis-reporter, mRNA transcription; actives raise or lower the signal
Procedure, shortened: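 Endogenous factor activity at a DR4 cis-element is read as reporter mRNA in transiently transfected HepG2 cells. Exposure lasts 24 h; transcripts are amplified, fluorescently labelled and sized by capillary electrophoresis, with DMSO as baseline.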

[5] = target: Aryl hydrocarbon receptor (Homo sapiens) (UniProt P35869); test: ATG_Ahr_CIS: Attagene CIS-FACTORIAL HepG2 Assay for human Aryl Hydrocarbon Receptor (Ahr) (AID 2282930); details: HepG2 AhR cis-factorial reporter transcription; actives raise or lower the signal
Procedure, shortened: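 Following 24 h of chemical dosing, transfected HepG2 liver cells with cis-driven reporter units were lysed for RNA; reporter mRNA was quantified via RT-PCR and capillary electrophoresis, and responses fitted bidirectionally from DMSO.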

[6] = ATG_AP_1_CIS: Attagene CIS-FACTORIAL HepG2 Assay for human Activator Protein 1 (AP-1) (AID 2282931); details: HepG2 Attagene cis-factorial AP-1 reporter mRNA; actives raise or lower the signal
Procedure, shortened: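 Fluorescence of labelled PCR fragments separated by capillary electrophoresis gives reporter mRNA levels. HepG2 with transfected cis-regulated reporter units, 24 h exposure; DMSO serves as baseline for bidirectional curve fits.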

[7] = ATG_AP_2_CIS: Attagene CIS-FACTORIAL HepG2 Assay for human Activator Protein 2 (AP-2) (AID 2282932); details: HepG2 AP-2 cis-reporter, Attagene transcription factor profiling; actives raise or lower the signal
Procedure, shortened: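 HepG2 cells were transiently transfected with multiple cis-promoter reporter transcription units and dosed for 24 h. Reporter mRNA was measured by RT-PCR with capillary electrophoresis fluorescence; bidirectional fits relative to DMSO baseline.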

[8] = ATG_BRE_CIS: Attagene CIS-FACTORIAL HepG2 Assay for human Bone Morphogenetic Protein (BMP) Response Element (BRE) (AID 2282933); details: HepG2 BMP response element reporter, Attagene transcription factor profiling; actives raise or lower the signal
Procedure, shortened: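 Transient MRTU transfection of human HepG2 liver cells; 24 h compound treatment; total RNA isolated, reverse-transcribed, PCR-amplified, 6-FAM labelled, HpaI-cut, capillary electrophoresis. DMSO = negative control/baseline, bidirectional fit.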

[9] = target: Retinoic acid receptor alpha (Homo sapiens) (UniProt P10276); test: ATG_DR5_RAR_CIS: Attagene CIS-FACTORIAL HepG2 Assay for human Retinoic Acid Receptor Alpha (RARE), DR5 submotif (AID 2282934); details: HepG2 Attagene cis-factorial RARE DR5 reporter, mRNA; actives raise or lower the signal
Procedure, shortened: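 Transfected HepG2 reporter cells are exposed to chemicals for 24 h. Then RNA is extracted and the DR5 element reporter transcript is measured by RT-PCR and capillary electrophoresis, with bidirectional curve fitting relative to DMSO.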

[10] = target: Transcription factor E2F1 (Homo sapiens) (UniProt Q01094); test: ATG_E2F_CIS: Attagene CIS-FACTORIAL HepG2 Assay for human E2F Transcription Factor 1 (AID 2282935); details: HepG2 Attagene cis-reporter, E2F reporter RNA transcripts; actives raise or lower the signal
Procedure, shortened: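 HepG2 cells transiently transfected with multiplexed cis-element reporter units, dosed for 24 h. Reporter mRNA measured by RT-PCR, 6-FAM primer-extension labeling, HpaI digestion and capillary electrophoresis; bidirectional fit versus DMSO baseline.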

Measured: AC50

Sequence of Retinoic acid receptor alpha (Homo sapiens) (P10276 whole entry, looked up): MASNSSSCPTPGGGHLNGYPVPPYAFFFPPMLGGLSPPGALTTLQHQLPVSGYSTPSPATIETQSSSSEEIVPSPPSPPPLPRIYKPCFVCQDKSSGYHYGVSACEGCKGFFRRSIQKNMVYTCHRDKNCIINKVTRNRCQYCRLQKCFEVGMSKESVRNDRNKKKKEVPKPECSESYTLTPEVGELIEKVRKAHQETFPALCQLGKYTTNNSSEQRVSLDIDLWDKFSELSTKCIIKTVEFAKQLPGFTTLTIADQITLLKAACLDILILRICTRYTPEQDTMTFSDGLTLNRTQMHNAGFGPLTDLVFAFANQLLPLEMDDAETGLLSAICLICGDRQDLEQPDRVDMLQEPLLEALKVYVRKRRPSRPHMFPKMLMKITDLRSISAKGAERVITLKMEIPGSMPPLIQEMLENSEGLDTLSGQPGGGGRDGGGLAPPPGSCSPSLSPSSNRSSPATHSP
Sequence of CCAAT/enhancer-binding protein beta (Homo sapiens) (P17676 whole entry, looked up, the tested form may be a part): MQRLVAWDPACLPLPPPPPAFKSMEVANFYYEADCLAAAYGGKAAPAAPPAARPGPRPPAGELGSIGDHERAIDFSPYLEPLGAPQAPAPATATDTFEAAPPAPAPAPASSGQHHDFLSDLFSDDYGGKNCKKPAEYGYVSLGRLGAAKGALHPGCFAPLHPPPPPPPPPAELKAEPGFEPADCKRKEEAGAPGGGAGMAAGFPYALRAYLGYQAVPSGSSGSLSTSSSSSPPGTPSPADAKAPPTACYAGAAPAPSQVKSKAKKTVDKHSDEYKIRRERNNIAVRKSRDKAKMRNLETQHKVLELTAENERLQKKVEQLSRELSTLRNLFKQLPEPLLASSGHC
Sequence of Transcription factor E2F1 (Homo sapiens) (Q01094 whole entry, looked up): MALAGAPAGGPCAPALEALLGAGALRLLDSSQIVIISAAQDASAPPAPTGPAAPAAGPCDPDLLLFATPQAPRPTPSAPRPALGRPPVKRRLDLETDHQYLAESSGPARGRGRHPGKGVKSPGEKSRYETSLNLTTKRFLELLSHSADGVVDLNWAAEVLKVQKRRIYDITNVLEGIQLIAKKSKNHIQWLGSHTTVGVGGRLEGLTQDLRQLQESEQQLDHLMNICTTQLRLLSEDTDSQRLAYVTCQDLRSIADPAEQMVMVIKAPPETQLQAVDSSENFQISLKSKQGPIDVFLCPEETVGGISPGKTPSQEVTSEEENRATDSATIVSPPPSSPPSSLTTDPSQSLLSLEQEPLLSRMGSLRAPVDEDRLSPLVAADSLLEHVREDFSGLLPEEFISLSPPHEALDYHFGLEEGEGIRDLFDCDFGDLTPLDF
Sequence of Aryl hydrocarbon receptor (Homo sapiens) (P35869 whole entry, looked up): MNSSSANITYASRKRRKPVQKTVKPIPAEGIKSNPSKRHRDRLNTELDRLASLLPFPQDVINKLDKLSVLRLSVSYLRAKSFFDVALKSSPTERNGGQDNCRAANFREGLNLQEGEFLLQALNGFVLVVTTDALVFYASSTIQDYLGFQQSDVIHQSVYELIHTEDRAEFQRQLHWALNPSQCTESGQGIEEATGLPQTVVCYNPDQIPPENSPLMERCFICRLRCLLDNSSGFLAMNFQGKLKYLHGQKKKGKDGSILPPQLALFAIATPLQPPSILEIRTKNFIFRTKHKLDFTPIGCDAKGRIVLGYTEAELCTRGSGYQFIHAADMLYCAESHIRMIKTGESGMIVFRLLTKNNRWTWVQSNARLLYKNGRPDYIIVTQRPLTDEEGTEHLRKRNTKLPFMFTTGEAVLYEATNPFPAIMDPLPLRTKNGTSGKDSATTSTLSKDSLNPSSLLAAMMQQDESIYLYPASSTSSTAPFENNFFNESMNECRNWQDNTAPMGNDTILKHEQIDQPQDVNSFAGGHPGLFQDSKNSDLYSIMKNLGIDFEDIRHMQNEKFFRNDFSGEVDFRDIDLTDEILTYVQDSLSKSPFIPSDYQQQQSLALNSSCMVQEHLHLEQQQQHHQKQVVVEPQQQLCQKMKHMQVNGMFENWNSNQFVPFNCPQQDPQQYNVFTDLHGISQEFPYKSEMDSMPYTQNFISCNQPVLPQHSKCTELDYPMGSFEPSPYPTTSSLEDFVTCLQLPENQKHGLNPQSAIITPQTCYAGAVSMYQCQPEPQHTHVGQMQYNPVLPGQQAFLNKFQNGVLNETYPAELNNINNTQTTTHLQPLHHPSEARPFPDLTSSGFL

CCOCCOCCOCCO
inactive: [1] | [2] | [3] | [4] | [5] | [6] | [7] | [8] | [9] | [10]

CNS(=O)(=O)c1cc(C(=O)N2CCC(CCN3C4CCC3CC(n3c(C)nc5ccccc53)C4)(c3cccc(F)c3)CC2)c(Cl)cc1F (stereo unspecified)
active: [4] 7.55 µM
inactive: [1] | [2] | [3] | [5] | [6] | [7] | [8] | [9] | [10]

CCC(C)(C)C(=O)O[C@H]1C[C@@H](C)C=C2C=C[C@H](C)[C@H](CC[C@@H]3C[C@@H](O)CC(=O)O3)[C@H]21
inactive: [1] | [2] | [3] | [4] | [5] | [6] | [7] | [8] | [9] | [10]

CCOCCO
inactive: [1] | [2] | [3] | [4] | [5] | [6] | [7] | [8] | [9] | [10]

O=C(O)CC(O)C(=O)O (stereo unspecified)
inactive: [1] | [2] | [3] | [4] | [5] | [6] | [7] | [8] | [9] | [10]

CC(C)CCCCCCOC(=O)c1ccc(C(=O)OCCCCCCC(C)C)c(C(=O)OCCCCCCC(C)C)c1
inactive: [1] | [2] | [3] | [4] | [5] | [6] | [7] | [8] | [9] | [10]

O=c1[nH]c2ccc(S(=O)CCN3CCC(Cc4ccc(F)cc4)CC3)cc2o1 (stereo unspecified)
inactive: [1] | [2] | [3] | [5] | [6] | [7] | [9] | [10]
active: [4] 173 µM | [8] 100 µM

CCOC(=O)CC(CC(=O)OCC)(OC(C)=O)C(=O)OCC
inactive: [1] | [2] | [3] | [4] | [5] | [6] | [7] | [8] | [9] | [10]

CCn1nc(Cc2ccccc2)cc1C1CCN(C[C@H]2C[C@H](N(C)[C@@H](C(=O)O)C(C)C)C[C@@H]2c2cccc(F)c2)CC1
inactive: [1] | [2] | [3] | [5] | [6] | [7] | [8] | [9] | [10]
active: [4] 100 µM

COC(=O)CC(=O)OC
inactive: [1] | [2] | [3] | [4] | [6] | [7] | [8] | [9] | [10]

Cn1cnc([N+](=O)[O-])c1Sc1ncnc2nc[nH]c12
inactive: [1] | [2] | [4] | [7] | [8] | [9] | [10]
active: [3] 35.3 µM | [6] 28.1 µM

CC/C(=C\C(=N/O)C(N)=O)C(C)[N+](=O)[O-] (stereo unspecified)
inactive: [1] | [2] | [3] | [4] | [6] | [7] | [8] | [9] | [10]

CCCCCCCCCCCCCCCO
inactive: [1] | [2] | [6] | [7] | [8] | [9] | [10]
active: [3] 56.6 µM | [4] 57.7 µM

C=CC(=C)CCC=C(C)C
inactive: [1] | [2] | [3] | [4] | [6] | [7] | [8] | [9] | [10]

Cc1c(-c2cccnc2)c2ccccc2n1CCCCC(=O)O
inactive: [1] | [2] | [4] | [5] | [6] | [7] | [8] | [9] | [10]

COc1ccc2sc(C(=O)Nc3nnn[nH]3)c(OC(C)C)c2c1
inactive: [1] | [2] | [7] | [10]
active: [3] 26.9 µM | [4] 158 µM | [6] 27 µM | [8] 41.8 µM

CCCC(=O)OCC
inactive: [1] | [2] | [4] | [5] | [6] | [7] | [8] | [9] | [10]

COc1ccc(/C=C/S(=O)(=O)NC(=O)c2ccc(C)cc2Cl)cc1
inactive: [1] | [2] | [3] | [4] | [6] | [7] | [8] | [9] | [10]

O=C(O)CCN(C1(C(=O)NO)CCCC1)S(=O)(=O)c1ccc(Oc2ccc(F)cc2)cc1
inactive: [1] | [2] | [3] | [4] | [6] | [7] | [8] | [9] | [10]

CCOC(=O)COc1ccc2c(c1)CC(NCC(O)c1cccc(Cl)c1)CC2 (stereo unspecified)
inactive: [2] | [3] | [4] | [6] | [7] | [8] | [9] | [10]
active: [1] 33 µM

CC(C)=CCC/C(C)=C/CO
inactive: [1] | [2] | [3] | [4] | [6] | [7] | [8] | [10]
